Screens (PubChem)
Only some compounds are listed: those with a hit (about 1.4% of all), similar ones and a draw of the others.
AmpC no deterg: AmpC beta-lactamase inhibition without detergent; P00811; AmpC nitrocefin hydrolysis, absorbance 480 nm, 0.0001% Triton; Potency, µM (highest dose often 57.1 µM), for inactives: top-dose activity change, negative = inhibition, most hits filed as inhibitors; 330,000 compounds, 0.52% hits; AID 485341;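 also: plate controls were no compound for no effect and no enzyme for full effect; nearly all actives have a fitted effect of over 20% in size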
Target sequence (P00811 whole entry, looked up): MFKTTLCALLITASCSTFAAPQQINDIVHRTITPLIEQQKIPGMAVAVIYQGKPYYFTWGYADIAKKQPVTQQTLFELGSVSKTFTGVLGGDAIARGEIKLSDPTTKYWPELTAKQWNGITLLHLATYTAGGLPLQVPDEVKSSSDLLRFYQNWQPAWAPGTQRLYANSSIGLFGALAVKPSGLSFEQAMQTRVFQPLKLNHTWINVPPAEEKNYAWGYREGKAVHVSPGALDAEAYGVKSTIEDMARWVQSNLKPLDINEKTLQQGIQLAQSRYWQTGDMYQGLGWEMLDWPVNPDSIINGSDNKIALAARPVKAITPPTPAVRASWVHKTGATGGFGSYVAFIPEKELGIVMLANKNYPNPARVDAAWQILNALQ
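AmpC (5.3 nM in the dispensed reagent) in 20 mM phosphate pH 7.0 with 0.01% (detergent screen) or 0.0001% Triton X-100 was preincubated with compounds for 15 min at room temperature. Nitrocefin was then added from an 800 uM solution, and hydrolysis was followed at 480 nm.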
AmpC detergent: inhibitors of E. coli AmpC beta-lactamase with detergent; P00811; AmpC hydrolysis of nitrocefin, absorbance 480 nm, 0.01% Triton; Potency, µM (series often up to 114 µM), without a hit: top-dose activity change, negative = inhibition, hits mostly inhibitors; 370,000 compounds, 0.041% hits;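 also: 0% = no-compound wells and -100% = no-enzyme wells; nearly all actives have a fitted effect of over 25% in size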
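AmpC (5.3 nM in the dispensed reagent) in 20 mM phosphate pH 7.0 with 0.01% (detergent screen) or 0.0001% Triton X-100 was preincubated with compounds for 15 min at room temperature. Nitrocefin was then added from an 800 uM solution, and hydrolysis was followed at 480 nm.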
Giardia FBPA inh-1: blocks Giardia fructose-bisphosphate aldolase activity; purified Giardia FBPA; Potency, µM (doses to about 59.6 µM), for the others: top-dose activity, negative = inhibition, actives largely listed as inhibitors; 290,000 compounds, 0.71% hits; also: nearly all actives have a fitted effect of over 55% in size
Target sequence (A8B2U2 whole entry, looked up): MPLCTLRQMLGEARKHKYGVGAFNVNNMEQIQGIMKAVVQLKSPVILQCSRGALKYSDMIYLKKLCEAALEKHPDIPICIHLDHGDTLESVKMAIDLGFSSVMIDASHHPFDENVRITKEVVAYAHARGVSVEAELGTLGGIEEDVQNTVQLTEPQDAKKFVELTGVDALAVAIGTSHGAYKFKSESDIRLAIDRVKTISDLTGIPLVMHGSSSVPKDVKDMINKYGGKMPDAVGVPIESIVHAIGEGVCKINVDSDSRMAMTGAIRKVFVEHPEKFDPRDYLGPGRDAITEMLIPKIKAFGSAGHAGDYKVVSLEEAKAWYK
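40 nM FBPA preincubated 10 min at RT with compound (up to 57.5 uM final), then substrate plus GAPDH/TPI/NAD/arsenate coupling and diaphorase/resazurin added. Fluorescence read after 20 min at RT, 525/598 nm.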
Tb PYK inh: inhibitors of Trypanosoma brucei pyruvate kinase | 410,000 compounds, 0.12% hits | Q57TT1 | Potency, µM (highest dose often 76.8 µM), without a hit: at the highest dose activity, negative = inhibition, actives largely listed as inhibitors | AID 624173 | TbPYK enzyme, Kinase-Glo Plus ATP luminescence, 45 min; also: nearly all actives have a fitted effect of over 50% in size
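ADP (130 uM final) triggers the TbPYK reaction after compound addition; incubation is 45 min at room temperature. Kinase-Glo Plus is then added and luminescence imaged. Normalized data are fitted to concentration-effect curves.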
LmPK inhibitor: inhibitors of Leishmania mexicana pyruvate kinase | 290,000 compounds, 0.37% hits | Q27686 | purified LmPK, Kinase-Glo ATP luminescence, 1 h | Potency, µM (highest dose often 57.5 µM), without a hit: at the top dose activity change, negative = inhibition, hits mostly inhibitors
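qHTS format; LmPK 0.1 nM; substrates PEP 0.5 mM and ADP 0.1 mM. One-hour room-temperature incubation, then coupled luciferase luminescence; 0.5 nM enzyme wells mark activation.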
RE007 growth inh: less growth of the S. pombe RE007 Vpr strain; 360,000 compounds, 0.21% hits; AID 651644; S. pombe RE007 Vpr strain, BacTiter-Glo ATP luminescence, 24 h; Potency, µM (top dose mostly 92.2 µM), inactives show at the top dose activity change, negative = less growth, hits mostly inhibitors; active = well fitted falling curve with a large enough effect; inconclusive = small, poorly fitted or top-dose-only effect; inactive = no such curve, though single readings can be large or run the other way; also: nearly all actives have a fitted effect of over 50% in size
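Fission yeast RE007 carrying one integrated HIV-1 vpr copy, seeded at OD 0.01 in PMG+AL medium with 23 nL pinned compound. Grown 24 h at 30 degrees; viability read by BacTiter-Glo luminescence after 5 min.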
Giardia growth: blocks growth of Giardia lamblia trophozoites; shares compounds with Giardia FBPA inh-1; Giardia lamblia trophozoite growth inhibition; Potency, µM (titrated, usually from 57.5 µM), for inactives: top-dose activity change, negative = inhibition, hits mostly inhibitors; 1,500 compounds, 5% hits; AID 2785;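 also: trophozoites exposed to compound for 48 h at 37 °C; nearly all actives have a fitted effect of over 70% in size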
Mammalian tox: toxic to mammalian cells in Giardia aldolase counter-screen | shares compounds with Giardia FBPA inh-1 | mammalian cell viability counter-screen, qHTS | Potency, µM (doses to about 57.5 µM), for the others: at the highest dose viability change, negative = toxicity, actives largely listed as inhibitors | 1,500 compounds, 4% hits | AID 2786;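 also: Chinese hamster ovary cells used as mammalian cytotoxicity surrogate; viability measured as cellular ATP by luminescence; compound exposure lasted 48 h before reading; nearly all actives have a fitted effect of over 60% in size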
Giardia FBPA inh-2: confirmation of Giardia fructose-bisphosphate aldolase inhibitors; purified Giardia aldolase enzyme activity, qHTS; Potency, µM (series often up to 57.5 µM), for inactives: at the highest dose activity change, negative = inhibition, usual class: inhibitors; 1,500 compounds, 5% hits; shares compounds with Giardia FBPA inh-1; also: nearly all actives have a fitted effect of over 45% in size
Rabbit FBPA inh: selectivity test for Giardia aldolase inhibitors: rabbit aldolase; 1,500 compounds, 4% hits; Potency, µM (doses to about 57.5 µM), for inactives: at the top dose activity, negative = inhibition, hits mostly inhibitors; Rabbit muscle FBPA enzyme inhibition, selectivity counter-screen; shares compounds with Giardia FBPA inh-1; also: nearly all actives have a fitted effect of over 60% in size
GAPDH counter: GAPDH inhibition flagged for Giardia aldolase hits | GAPDH coupling enzyme counterscreen, biochemical, qHTS | shares compounds with Giardia FBPA inh-1 | Potency, µM (doses to about 57.5 µM), for inactives: at the highest dose activity change, negative = inhibition, hits mostly inhibitors | 1,500 compounds, 6% hits; also: nearly all actives have a fitted effect of over 55% in size
An asterisk follows results filed as active; u = inconclusive; x = no result shown; [ ] = remark or other dose. Unless noted, calls follow the shape of the dose curve; as a rule, active = well fitted curve in the direction sought with a large enough effect; inconclusive = small, poorly fitted or top-dose-only effect, or another doubt; inactive = no such curve, though single readings can be large; an effect the other way counts as inactive or inconclusive. Unless noted, % is scaled to controls: 0 for no effect and ±100 for the full control effect; potency is read from the fitted curve at half-maximal effect.

SMILES	AmpC no deterg	AmpC detergent	Giardia FBPA inh-1	Tb PYK inh	LmPK inhibitor	RE007 growth inh	Giardia growth	Mammalian tox	Giardia FBPA inh-2	Rabbit FBPA inh	GAPDH counter
Cn1ccnc1P(=S)(c1nccn1C)c1nccn1C	-14%	u	7.9µM*	3%	-2%	9%	13%[38.3 µM]	5%	2%	5%	-2%
CCn1ncc(NC(=S)Nc2ccc3c(c2)OCO3)c1C(N)=O	-21%	u	18µM*	-7%	2%	-8%	-20%[10.4 µM]	-12%	-23%	-10%	-9%
COc1ccccc1OCC(=O)NNC(=O)c1cnccn1	-9%	-4%	16µM*	-4%	4%	4%	u	3%	-1%	-1%	7%
COc1ccc(C(=O)Nc2ccc3c(c2)nc2n3CCSC2)cc1	-15%	-4%	-11%	0%	0%	-13%	x	x	x	x	x
O=C(CCn1c(=O)c2cccn2c2cccnc21)N1CCN(c2ccccc2F)CC1	x	-5%	x	-1%	x	x	x	x	x	x	x
Cc1cc(C)cc(NC(=O)CSc2nc3c(c(=O)n2C)SC(C)C3)c1 (stereo not drawn)	-28%	u	0%	-11%	-3%	-10%	x	x	x	x	x
CCSC1=N/C(=C\c2ccc(-c3ccccc3[N+](=O)[O-])o2)C(=O)S1	-33%	6%	u	1%	3%	-1%	6%[38.3 µM]	-19%	-20%	-5%	-18%
Cc1nnc(NC(=O)CN2CCN(Cc3ccccc3)CC2)s1	-18%	-5%	6.3µM*	6%	0%	-13%	14%[10.4 µM]	6%	3%	14%	0%
Nc1ccc(-c2nc3ccc(C(=O)O)cc3s2)cc1	-18%	-10%	-15%	u	u	-8%	x	x	x	x	x
CC(=O)Nc1nc(-c2ccc(Cl)cc2)nc(C)c1C(C)=O	10%	u	7.1µM*	-2%	3%	18%	0%[10.4 µM]	-17%	-7%	7%	5%
CO[C@]1(NC(=O)Cc2cccs2)C(=O)N2C(C(=O)O)=CC(COC(N)=O)S[C@H]21 (stereo partly drawn)	x	x	x	2%	x	x	x	x	x	x	x
COc1ccc(N2C(=O)C(CC(=O)Nc3ccccc3)N(CCC3=CCCCC3)C2=O)cc1 (stereo not drawn)	x	7%	x	5%	x	x	x	x	x	x	x
CCCCOc1ccc(C2=NC(c3ccncc3)=Nc3ccc(OCC)cc3N2)cc1	x	20%	x	5%	x	x	x	x	x	x	x
CC1CN(S(=O)(=O)c2ccc(C(=O)Nc3nnc(-c4ccco4)o3)cc2)CC(C)O1 (stereo not drawn)	-51%	1%	18µM*	-8%	2%	5%	-8%	20%	21%	13%	7%
Fc1cccc(CSc2nc(NCCc3ccccc3)c3ccccc3n2)c1	x	-3%	x	3%	x	x	x	x	x	x	x
CN1CCC(N(Cc2cccs2)c2ccccc2)CC1	x	x	x	8%	x	x	x	x	x	x	x
COc1cc(C(C)=O)ccc1OCC(O)CNCC1(N2CCCCC2)CCCCC1 (stereo not drawn)	-15%	u	-24%	x	0%	10%[3.69 µM]	x	x	x	x	x
CSc1ccc(-c2sc(Nc3ccccc3)n[n+]2-c2ccccc2)cc1	-46%	-18%	25µM*	-10%	-14%	-5%	-28%	-24%	-1%	9%	2%
COc1cccc(NC(=O)Cn2c(=O)n(-c3ccc(C)cc3)c(=O)c3ccccc32)c1	x	-1%	x	-14%	x	x	x	x	x	x	x
CCOCCCNC(=O)/C(C#N)=C/c1ccc(-c2ccc(S(=O)(=O)N3CCOCC3)cc2)o1	182%	0%	-11%	4%	0%	x	x	x	x	x	x
CCCc1nc2ccccc2c(NC(=O)CN(CC)CC)c1CC	-5%	2%	16µM*	-5%	-7%	-9%	7%[10.4 µM]	9%	-2%	8%	11%
CCn1ncc(NC(=S)Nc2ccc(OC)c(OC)c2)c1C(N)=O	-29%	4%	16µM*	-7%	-7%	-13%	-30%	-6%	-15%	-5%	-5%
Cc1cc(=O)n2cccc(O)c2n1	-6%	-7%	20µM*	3%	-2%	20%	126%	-2%	-28%	u	u
Clc1ccccc1CN1CCN(CCCc2ccccc2)CC1	4%	5%	20µM*	-18%	2%	-11%	-47%	-2%	-1%	7%	9%
Cc1ccc(C(=O)c2no[n+]([O-])c2C(=O)c2ccc(C)cc2)cc1	-52%	u	16µM*	-5%	2%	32µM*	-5%	-2%	-7%	u	-27%
SMILES	AmpC no deterg	AmpC detergent	Giardia FBPA inh-1	Tb PYK inh	LmPK inhibitor	RE007 growth inh	Giardia growth	Mammalian tox	Giardia FBPA inh-2	Rabbit FBPA inh	GAPDH counter
CC(=O)NNC(=O)c1sc(=S)n2c1[nH]c(=O)c1sccc12	-21%	-2%	18µM*	u	-11%	-12%	-20%	3%	13%	u	-24%
CC(=O)Nc1ccc2nc3c(=O)n(C)c(=O)n(C)c3nc2c1	-8%	5%	18µM*	-9%	4%	-18%	13%	-22%	u	u	40µM*
CN(C)c1ccc(C(=S)N2CCN(Cc3ccccc3)CC2)cc1	17%	0%	6.3µM*	u	9%	10%	-2%[38.3 µM]	-8%	-25%	u	u
CC(=O)c1ccc(NC(=O)c2nc(-c3ccccc3)n(-c3ccccc3Cl)n2)cc1	x	4%	x	-7%	x	x	x	x	x	x	x
O=c1c(-c2ccc3c(c2)OCCO3)coc2cc(O)cc(O)c12	-12%	8%	0%	0%	-21%	-19%	x	x	x	x	x
CCCN1CCN(CC(=O)Nc2nnc(C)s2)CC1	3%	1%	7.9µM*	-3%	0%	16%	26%	1%	-2%	13%	4%
NS(=O)(=O)c1ccc(-c2ccc(C=C3C(=O)c4ccccc4C3=O)o2)cc1	-10%	u	-7%	-3%	-3%	-7%	x	x	x	x	x
